Screening results deposited in PubChem BioAssay by National Center for Advancing Translational Sciences (NCATS).
Shown are actives, neighbours in structure and some others; about 8.7% of the full set was active somewhere.
BAZ2B inh: blocks human BAZ2B. 360,000 tested, 4.4% active. Potency, µM (series often up to 114 µM), without a hit: top-dose activity change, negative = inhibition, actives largely listed as inhibitors. AID 504333. Q9UIF8. AlphaScreen BAZ2B-H3K14Ac peptide displacement; also: % is scaled to controls: 0 for no effect and ±100 for the full control effect; nearly all actives have a fitted effect of over 60% in size
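Compounds, titrated to a top concentration of 110 uM, were incubated 30 min at room temperature with preformed BAZ2B/acetyl-K14 H3 peptide complex (50 nM each). Proximity signal was measured by AlphaScreen after 20 min with beads.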
G9a block: G9a (human) methyltransferase inhibition; Potency, µM (highest dose often 102 µM), for inactives: top-dose activity, negative = inhibition, usual class: inhibitors; 350,000 tested, 8.8% active; G9a H3K9 monomethylation, AlphaScreen, 2 h; also: % is scaled to controls: 0 for no effect and ±100 for the full control effect; nearly all actives have a fitted effect of over 75% in size
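G9a (20 nM) preincubated 15 min RT with compounds, then 500 nM biotinylated H3K9 peptide and 20 uM SAM added; 2 h RT reaction. Monomethyl-H3K9 product detected by AlphaScreen with anti-H3K9me1 antibody, streptavidin donor and anti-rabbit IgG acceptor beads.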
JMJD2A Tudor inh: JMJD2A Tudor domain (human) inhibition. O75164. AlphaScreen JMJD2A-Tudor / H3K4me3 peptide binding. Potency, µM (series often up to 114 µM), for the others: at the top dose activity change, negative = inhibition, usual class: inhibitors. 390,000 tested, 4.4% active. AID 504339; also: % is scaled to controls: 0 for no effect and ±100 for the full control effect; nearly all actives have a fitted effect of over 50% in size
Sfp PPTase inh: blocks B. subtilis Sfp PPTase activity | Q9F4F7 | Potency, µM, inactives show largest response in the series, negative = inhibition, hits mostly inhibitors | Biochemical Sfp PPTase activity, qHTS | 310,000 tested, 3.5% active;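 also: the enzyme is Sfp with the accession as filed and its product quenches rhodamine fluorescence; 0% = enzyme reaction without inhibitor and -100% = no enzyme wells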
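Compounds were incubated with enzyme (final 15 nM) for 15 min at room temperature before substrate addition started the reaction. Fluorescence at 525 nm excitation, 598 nm emission was recorded immediately and after 30 minutes.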
12-LOX inh: blocks human arachidonate 12S-lipoxygenase | P18054 | purified 12hLO, xylenol orange hydroperoxide absorbance | Potency, µM (top dose mostly 108 µM), without a hit: at the highest dose activity change, negative = inhibition, hits mostly inhibitors | 580,000 tested, 1.1% active | AID 1671190; also: % is scaled to controls: 0 for no effect and ±100 for the full control effect
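Hydroperoxide product was detected by ferrous iron/xylenol orange as the 573 to 405 nm absorbance ratio. Arachidonic acid at 40 uM (final) was turned over for 30 min at room temperature by 150 nM human 12hLO, pH 7.0 Hepes buffer, after 15 min compound preincubation.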
HP1b chromo inh: blocks HP1-beta chromodomain binding to methylated histone tails; AlphaScreen HP1-beta / biotin-H3K9me3 peptide binding; Potency, µM (top dose mostly 114 µM), without a hit: at the highest dose activity change, negative = inhibition, hits mostly inhibitors; 390,000 tested, 0.56% active; AID 540317; also: nearly all actives have a fitted effect of over 70% in size
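Compound inhibition of the preformed complex between 50 nM HP1-beta and 50 nM biotinylated H3K9me3 peptide was read by AlphaScreen. Buffer was PBS pH 7.4 with 0.01% Tween-20. Incubations ran 30 min at room temperature, with 10 ug/mL donor/acceptor beads.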
Active calls of the source: *; [ ] = another dose, or the depositor's remark. Calls follow the shape of the dose curve; as a rule, active = well fitted curve in the direction sought with a large enough effect; inconclusive = small, poorly fitted or top-dose-only effect, or another doubt; inactive = no such curve, though single readings can be large; an effect the other way counts as inactive or inconclusive. Potency is read from the fitted curve at half-maximal effect.

For CCN(CC)CCC(=O)Nc1cccc2c1C(=O)c1ccccc1C2=O the results were BAZ2B inh inconclusive, G9a block 39.8µM*, JMJD2A Tudor inh inconclusive, Sfp PPTase inh 0.0%, 12-LOX inh 0.0% and HP1b chromo inh -23.0%.
O=C(CN1CCc2ccccc2C1)Nc1ccc(F)cc1 was read as BAZ2B inh 1.9%, G9a block 19.5%[59 µM], JMJD2A Tudor inh 6.0%, Sfp PPTase inh 19.7%, 12-LOX inh 10.7% and HP1b chromo inh 33.4%.
`CCOc1ccc(C(=O)CC(Sc2ccc(C)cc2)C(=O)O)cc1` (stereo unspecified) gave BAZ2B inh -0.6%, G9a block 0.3%[12.7 µM], JMJD2A Tudor inh -15.3%, Sfp PPTase inh 35.5µM*, 12-LOX inh inconclusive and HP1b chromo inh 23.1%.
For Cc1nc(NC(=O)c2ccccc2)sc1-c1csc(Nc2ccc(F)cc2)n1 the results were BAZ2B inh inconclusive, G9a block 31.6µM* and Sfp PPTase inh -6.7%.
COc1ccc(OCC2(C)COc3ccc(C(=O)N(C)c4ccccc4)cc3N2)cc1 (stereo unspecified) was read as 12-LOX inh -22.4%[176 µM].
`COc1ccc2[nH]c(-c3cccc(F)c3)cc(=O)c2c1` gave BAZ2B inh -5.5%, G9a block inconclusive, JMJD2A Tudor inh -20.0%, Sfp PPTase inh -0.7%, 12-LOX inh inconclusive and HP1b chromo inh 30.2%.
Screening Cc1ccc(CNC(=O)CCC2CCCN(C(=O)CCC(F)(F)F)C2)o1 (stereo unspecified) returned BAZ2B inh 3.2%, G9a block 50.1µM*, JMJD2A Tudor inh -8.4%, Sfp PPTase inh inconclusive, 12-LOX inh -9.3% and HP1b chromo inh 38.1%.
`CN(C)C(CNC(=O)/C=C/c1ccccc1)c1ccsc1` (stereo unspecified) gave 12-LOX inh -7.5%.
Screening COCCN(CCOC)S(=O)(=O)c1ccc(C(=O)Nc2nnc(C)o2)cc1 returned BAZ2B inh 14.1µM*, G9a block 7.08µM*, JMJD2A Tudor inh 28.2µM*, Sfp PPTase inh 89.1µM*, 12-LOX inh 17.5% and HP1b chromo inh 3.8%.
For COc1ccc(NC(=O)CN(C)C(=O)c2cc(-c3ccco3)nc3ccccc23)cc1 the results were BAZ2B inh 31.6µM*, G9a block -2.7%[0.501 µM], JMJD2A Tudor inh 14.1µM*, 12-LOX inh inconclusive and HP1b chromo inh 44.7µM*.
Screening C/C(=N\O)C(=O)C(CN1CCCCC1)CN1CCCCC1 returned BAZ2B inh 7.5%, G9a block 0.891µM*, JMJD2A Tudor inh -30.2%, Sfp PPTase inh -9.5%, 12-LOX inh 0.3% and HP1b chromo inh inconclusive.
Screening N#CCCN1CCCc2cc(N=Nc3ccc(C(F)(F)F)cc3)ccc21 returned BAZ2B inh 5.62µM*, JMJD2A Tudor inh 12.6µM*, Sfp PPTase inh 8.1%, 12-LOX inh inconclusive and HP1b chromo inh 11.2µM*.
`CCN(c1ccccc1)S(=O)(=O)c1cc(C(=O)Nc2ccc3oc(C)nc3c2)ccc1C` gave 12-LOX inh -16.7%.
For COc1ccc(OCC(=O)NCC(c2ccc(Cl)cc2)N2CCCCC2)cc1 (stereo unspecified) the results were BAZ2B inh -24.2%, G9a block -4.3%[59 µM], JMJD2A Tudor inh -10.6%, 12-LOX inh -22.4% and HP1b chromo inh 23.3%.
CN1CCc2c(sc(/N=C/c3cc(C(C)(C)C)ccc3O)c2C#N)C1 was read as BAZ2B inh inconclusive, G9a block inconclusive, JMJD2A Tudor inh inconclusive, Sfp PPTase inh 70.8µM*, 12-LOX inh 3.4% and HP1b chromo inh -14.3%.
Screening Cc1cccc(C(=O)OCC(=O)NC(=O)c2ccccc2)c1O returned BAZ2B inh 79.4µM*, G9a block -1.1%[0.501 µM], JMJD2A Tudor inh -4.8%, 12-LOX inh 12.3% and HP1b chromo inh 14.5%.
Cn1c2c(c(=O)n(C)c1=O)[C@@]1(C(=O)Nc3ccccc31)C(C#N)=C(N)O2 was read as BAZ2B inh -5.9%, G9a block 44.7µM*, JMJD2A Tudor inh -16.3%, Sfp PPTase inh -9.1%, 12-LOX inh -13.3% and HP1b chromo inh 14.8%.
Cc1ccc(CN2CCN(CC3CC4C=CC3C4)CC2)cc1 (stereo unspecified) was read as BAZ2B inh 28.2µM*, G9a block inconclusive, JMJD2A Tudor inh 5.62µM*, Sfp PPTase inh inconclusive, 12-LOX inh inconclusive and HP1b chromo inh inconclusive.
`O=C(CSc1n[nH]c(-c2ccccc2)n1)Nc1ccc(N2CCOCC2)cc1` gave BAZ2B inh inconclusive, G9a block inconclusive, JMJD2A Tudor inh -16.5%, Sfp PPTase inh 3.1%, 12-LOX inh -22.9% and HP1b chromo inh -13.6%.
O=C(Nc1ccc(S(=O)(=O)N2CCOCC2)cc1)c1ccc(=O)[nH]c1 was read as BAZ2B inh -35.0%, G9a block -17.2%, JMJD2A Tudor inh -20.9%, Sfp PPTase inh 4.4%, 12-LOX inh 11.7% and HP1b chromo inh 55.0%.
`Cc1ccc(-c2cnc([C@@H]3COCCN3C(C)C)[nH]2)cc1` gave 12-LOX inh 15.8%[176 µM].
For O=C(NCc1ccco1)c1cc2nc(-c3cccs3)cc(C(F)(F)F)n2n1 the results were BAZ2B inh -7.7%, G9a block inconclusive, JMJD2A Tudor inh -8.9%, Sfp PPTase inh -20.2%, 12-LOX inh inconclusive and HP1b chromo inh 16.0%.
O=C(CSc1ncn[nH]1)NNC(=O)c1ccccc1 was read as BAZ2B inh 4.6%, G9a block 8.9%[0.501 µM], JMJD2A Tudor inh 7.94µM*, 12-LOX inh -5.2% and HP1b chromo inh 37.3%.
For CCN(C(=O)COC(=O)c1cc(-c2cccs2)nc2ccccc12)C1CCS(=O)(=O)C1 (stereo unspecified) the results were BAZ2B inh 3.7%, G9a block 25.1%, JMJD2A Tudor inh 5.6%, Sfp PPTase inh -4.8%, 12-LOX inh -19.8% and HP1b chromo inh 47.2%.
`O=C(Cn1nc(C(F)F)cc1C(F)F)NNC(=S)Nc1ccc(F)cc1` gave BAZ2B inh 9.5%, G9a block inconclusive, JMJD2A Tudor inh -9.7%, Sfp PPTase inh 14.4%, 12-LOX inh 12.7% and HP1b chromo inh 13.9%.
Screening Cc1c(O)ccc2c(CN3CCN(c4ccccc4)CC3)cc(=O)oc12 returned 12-LOX inh 22.9%.
C#CCOCCOCCOCCNc1nc(N2CCOCC2)nc(N2CCN(C(=O)[C@H](CCCCN)n3cc([C@@H](N)CO)nn3)CC2)n1 was read as BAZ2B inh 50.1µM*, G9a block -29.6%[12.7 µM], JMJD2A Tudor inh 79.4µM*, Sfp PPTase inh -11.4%, 12-LOX inh -22.8% and HP1b chromo inh 17.3%.
`COc1ccc(OC)c(NC(=O)C2CCN(S(=O)(=O)c3ccc4c(c3)OCCO4)CC2)c1` gave BAZ2B inh 0.0%, G9a block 50.1µM*, JMJD2A Tudor inh -22.1%, 12-LOX inh -18.8% and HP1b chromo inh 11.3%.
For COc1ccccc1C1(CC(=O)N2CCOCC2)CCOC(C(C)C)C1 (stereo unspecified) the results were BAZ2B inh inconclusive, G9a block 50.1µM*, JMJD2A Tudor inh -9.9%[11.4 µM], Sfp PPTase inh -14.5%, 12-LOX inh 0.0% and HP1b chromo inh -7.3%.
For CCN1CCN(Cc2ccc(NC(=O)c3ccc(C)c(NC(=O)c4nccnc4N)c3)cc2C(F)(F)F)CC1 the results were BAZ2B inh -16.5%, G9a block 15.6%[12.7 µM], JMJD2A Tudor inh -28.9%, Sfp PPTase inh 89.1µM*, 12-LOX inh -18.7% and HP1b chromo inh 40.3%.
Screening Cc1cc(C(=O)N2C[C@@H](COc3ccccc3)[C@H](C(N)=O)C2)no1 returned 12-LOX inh 21.1%.
